Compound activity deposited in PubChem BioAssay by National Center for Advancing Translational Sciences (NCATS).
Only some compounds are listed: those with a hit (about 7.3% of all), similar ones and a draw of the others.
FLuc counter: qHTS profiling assay for firefly luciferase inhibitor/activator using purifed enzyme and Km concentrations of substrates (counterscreen for miR-21 project) | Luciferin 4-monooxygenase (Photinus pyralis), P08659 | purified FLuc, Km substrates, luminescence inhibition | Potency, µM (highest dose often 57.5 µM), for the others: at the highest dose activity change, negative = inhibition, usual class: inhibitors | hit rate 6.9% among 360,000 | AID 588342, 2011;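 also: plate controls were vehicle for no effect and reference inhibitor for full effect; nearly all actives have a fitted effect of over 55% in size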
Target sequence (P08659 whole entry, looked up): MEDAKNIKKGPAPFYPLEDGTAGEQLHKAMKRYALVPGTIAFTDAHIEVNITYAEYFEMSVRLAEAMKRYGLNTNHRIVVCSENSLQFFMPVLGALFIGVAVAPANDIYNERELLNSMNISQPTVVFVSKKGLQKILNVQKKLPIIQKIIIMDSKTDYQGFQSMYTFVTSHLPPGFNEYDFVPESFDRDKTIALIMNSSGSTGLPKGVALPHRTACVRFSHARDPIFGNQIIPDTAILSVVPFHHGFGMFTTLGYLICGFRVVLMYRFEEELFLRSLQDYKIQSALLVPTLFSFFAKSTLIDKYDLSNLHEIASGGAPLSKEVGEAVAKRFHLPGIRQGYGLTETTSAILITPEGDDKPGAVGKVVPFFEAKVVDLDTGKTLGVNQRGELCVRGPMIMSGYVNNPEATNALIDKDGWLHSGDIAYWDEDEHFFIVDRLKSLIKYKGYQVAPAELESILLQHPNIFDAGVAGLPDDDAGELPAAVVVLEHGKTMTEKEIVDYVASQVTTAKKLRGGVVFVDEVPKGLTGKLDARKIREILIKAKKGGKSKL
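Biochemical qHTS of compounds, final roughly 60 µM downward over six points, against 10 nM purified firefly luciferase using Km concentrations of substrates (10 uM D-luciferin, 10 uM ATP) in Tris acetate pH 7.5 buffer; luminescence output.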
NPC1 prom act: qHTS Assay for NPC1 Promoter Activators; Huh7 NPC1 promoter luciferase reporter, 24 h; Potency, µM (titrated, usually from 9.22 µM), for inactives: at the highest dose activation, actives largely listed as activators; hit rate 2.4% among 320,000; AID 485313, 2010; also: % of control where 0% means no effect; nearly all actives have a fitted effect of over 60% in size
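NPC1 promoter–luciferase Huh7 cells; 24 h compound; luminescence.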
SMN2 splice up: qHTS Assay for Enhancers of SMN2 Splice Variant Expression; hit rate 2.8% among 210,000; HEK293 SMN2-luciferase splicing reporter, luminescence, 30-36 h; Potency, µM (titrated, usually from 46.1 µM), inactives show top-dose activity change, positive = activation, usual class: activators; also: % of control where 0% means no effect; nearly all actives have a fitted effect of over 55% in size
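qHTS luciferase splicing reporter: luminescence rises when SMN2 exon 7 is included in transfected HEK293 cells. Compound exposure lasted 30-36 h at 37C, with 4.5 mM final sodium butyrate as control, followed by a ONE-Glo read.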
KinaseGlo FLuc: Counterscreen for Luciferase (Kinase-Glo TM) Inhibition. Potency, µM (titrated, usually from 38.3 µM), without a hit: at the top dose activity change, negative = inhibition, actives largely listed as inhibitors. AID 1379, 2008. Kinase-Glo luciferase, ATP luminescence, 8 min. hit rate 0.28% among 200,000; also: % is scaled to controls: 0 for no effect and ±100 for the full control effect; nearly all actives have a fitted effect of over 60% in size
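Light output from Kinase-Glo luciferase with luciferin and 10 uM ATP in 50 mM imidazole pH 7.2, KCl, MgCl2, Tween 20, BSA; compound pin-delivered, 8-min ambient incubation, then luminescence read.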
Rab9 prom act: qHTS Assay for Rab9 Promoter Activators; Huh7 Rab9 promoter-luciferase reporter, luminescence, 24 h; Potency, µM (highest dose often 9.22 µM), for the others: at the top dose activation, negative = inhibition, usual class: activators; hit rate 2.8% among 320,000; AID 485297, 2010; also: % of control where 0% means no effect; nearly all actives have a fitted effect of over 60% in size
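Cells were plated at 1500 per well in reduced-serum medium with 10% FBS and left 2 h. Compound in DMSO was then added for 24 h at 37 °C. Reporter signal was read by luminescence after 10 min with luciferase detection reagent.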
An asterisk follows results filed as active; ? = inconclusive; . = no result shown; [ ] = dose if it differs, or a comment. Calls follow the shape of the dose curve; as a rule, active = well fitted curve in the direction sought with a large enough effect; inconclusive = small, poorly fitted or top-dose-only effect, or another doubt; inactive = no such curve, though single readings can be large; an effect the other way counts as inactive or inconclusive. Potency is read from the fitted curve at half-maximal effect.

SMILES	FLuc counter	NPC1 prom act	SMN2 splice up	KinaseGlo FLuc	Rab9 prom act
CCc1cccc(C)c1NC(=O)Cn1ccn(-c2ccc(F)cc2)c(=O)c1=O	4%	.	.	.	.
COc1ccc(/C=C2\Oc3cc(OCC(=O)N4CCC[C@H]4C(=O)O)ccc3C2=O)c(OC)c1	12µM*	0%	.	.	-2%
O=S(=O)(O)c1cc(O)c2c(N=Cc3ccccc3O)cc(S(=O)(=O)O)cc2c1	.	.	4%[9.22 µM]	2%[7.66 µM]	.
COc1cc(OC)c(NC(=O)c2c(C)oc3ncn(C)c(=O)c23)cc1Cl	-1%	.	2%	.	.
Cc1ccc(C)c(NC(=O)N2CCN3CCCCC3C2)c1 (centres undefined)	-2%	.	.	.	.
CN1/C(=C/C(=O)C2CCC2)Sc2ccccc21	17µM*	?	?	?	?
Cc1cc(/C=C2\SC(=Nc3ccc(F)cc3)NC2=O)c(C)n1-c1ccc(S(N)(=O)=O)cc1	2%[2.3 µM]	-27%	.	1%	-17%
CN(C)c1ccc(/C=N/NC(=O)c2ccccc2)cc1	5.4µM*	2.8µM*	11µM*	?	0.89µM*
O=[N+]([O-])c1ccccc1Nc1nc(-c2cccnc2)cs1	11µM*	?	.	.	28%
Fc1cccc(NCc2ccoc2)c1	-1%	2%	-10%	-3%	7%
C[C@@H](O)C#C[Si](C)(C)c1ccccc1	.	.	6%	-1%	.
N#C/C(C(N)=O)=c1/ccc2c(c1)N1C3=C(CCCC3)CC3CCCCC31N=2 (centres undefined)	8.5µM*	-10%	-15%	?	-6%
c1ccc(-c2nnc(NC3=NCCC3)o2)cc1	6µM*	?	8.9µM*	?	0.35µM*
O=C(O)c1cc(C(=O)O)cc(-c2ccc(/C=c3/sc4nc5ccccc5n4c3=O)o2)c1	?	-5%	6%	-2%	-2%
CCc1ccc(CNC(=O)CCN2C(=O)COc3ccccc32)cc1	-19%	.	.	.	.
CC(=O)Cn1cnc2c(sc3nc(C)cc(C)c32)c1=O	15µM*	27%	.	.	24%
CCOC(=O)Cc1ccc(NC(=O)Nc2cccc(OCc3cc(=O)n4cc(C)ccc4n3)c2)cc1	-5%	.	.	.	.
Cc1ccc(CNC(=O)c2cc(-c3ccc(C)c(C)c3)nc3ccccc23)cc1	-18%	.	.	.	.
COC(=O)CC1Oc2ccc(C)cc2-n2cc(-c3ccc(C)cc3)nc21 (centres undefined)	-2%	.	-18%	.	.
COc1cc(-c2cc3n(C)c(C)c(CCC(=O)NCc4ccccc4)c(=O)n3n2)cc(OC)c1OC	6%	.	.	.	.
CCc1cccc2c(C(=O)COC(=O)c3nccnc3N)c[nH]c12	15µM*	25%	.	.	?
C=CCN(CC=C)C(=O)Nc1ccc2nc(C)sc2c1	-19%	1%	17%	-2%	-2%
CC(C)(C)c1csc(NC(=O)c2ccc(Br)o2)n1	27µM*	?	.	.	?
COc1ccc(NC(=O)CN(c2ccccc2)S(=O)(=O)N(C)C)cc1OC	2%	2%	1µM*	2%	-1%
CCOC(=O)C(=Cc1ccc(OCc2ccc([N+](=O)[O-])cc2)c(OC)c1)C(=O)OCC	15µM*	-3%	-13%	3%	-2%
SMILES	FLuc counter	NPC1 prom act	SMN2 splice up	KinaseGlo FLuc	Rab9 prom act
CCOc1ccc(C(=O)Nc2cccc(C)n2)cc1	2.4µM*	2µM*	5µM*	?	1µM*
Cc1cc(N/N=C/c2ccc(O)cc2O)nc(-n2nc(C)cc2C)n1	-9%	-32%	-91%	1%	-43%
CCOC(=O)c1ccccc1NC(=O)N1CCCN(S(=O)(=O)c2ccc3c(ccn3CC)c2)CC1	-12%	.	.	.	.
O=C(COC(=O)c1cccnc1Cl)NCc1ccc2c(c1)OCO2	2%	-4%	.	.	1%
O=C(CSCc1ccccc1)N1CCN(c2ccccc2)CC1	24µM*	?	13µM*	0%	?
C/C=C\C[C@H](C)[C@H](O)[C@H]1C(=O)N[C@@H](CC)C(=O)N(C)CC(=O)N(C)[C@@H](CC(C)C)C(=O)N[C@@H](C(C)C)C(=O)N(C)[C@@H](CC(C)C)C(=O)N[C@@H](C)C(=O)N[C@@H](C)C(=O)N(C)[C@@H](CC(C)C)C(=O)N(C)[C@@H](CC(C)C)C(=O)N(C)[C@@H](C(C)C)C(=O)N1C	.	.	.	-2%[17.1 µM]	.
Cc1cc(N)n(-c2ccc3ccccc3c2)n1	17µM*	25%	?	-14%	?
COc1ccc(NC(=O)O/N=C/c2ccccc2Cl)cc1	30µM*	4%	.	.	-2%
CCc1nnc(NC(=O)C23CC4CC(CC(C4)C2)C3)s1	11µM*	?	.	.	?
Cc1cccc(CS(=O)(=O)Cc2ccc(C(=O)NCc3ccc(F)cc3)o2)c1	-7%	.	.	.	.
O=C(Nc1ccn(-c2ccccc2)n1)c1ccccc1Br	?	?	16µM*	-2%	27%
CCCC(=O)c1ccc(OC(=O)c2c(-c3ccccc3Cl)noc2C)cc1	-5%	.	.	.	.
O=C(O)c1ccc2c(c1)C(=O)N([C@H](Cc1ccc(O)c(O)c1)C(=O)O)C2=O	?	-1%	.	.	0%
CCC(=O)Nc1cccc(NC(=S)NC(=O)c2ccccc2)c1	15µM*	2.8µM*	11µM*	0%	?
CCOC(=O)c1sc(NC(=O)C(OC(C)=O)c2ccccc2)nc1C (centres undefined)	0%	-3%	35µM*	-2%	5%
O=C(Nc1nc2ccccc2[nH]1)C12CC3CC(CC(C3)C1)C2	3.4µM*	2µM*	14µM*	-2%	2.8µM*
O=Cc1ccccc1OCCOc1ccccc1C=O	24µM*	0%	?	-4%	3%
Cn1cc(/C=N/NC(=O)c2ccccc2O)c2ccccc21	4.8µM*	?	.	.	26%
O=C(C1CCCN(S(=O)(=O)c2cccc3nonc23)C1)N1CCN(c2cccc(C(F)(F)F)c2)CC1 (centres undefined)	4%	.	-13%	.	.
CCN(C(=O)Cc1c(C(=O)O)c(C)cn1C)c1cccc(Cl)c1	-1%	.	.	.	.
Cc1ccccc1C(=O)Nc1nc2c(s1)CC(C(C)(C)C)CC2 (centres undefined)	6µM*	.	.	.	.
COc1ccc2c(c1)CCc1c(C(=O)Nc3ccc(OC)cc3OC)noc1-2	-6%	.	8%	.	.
COc1ccc(/C=C/C(=O)NC(=S)N2CCN(c3ccccc3OC)CC2)cc1	?	4µM*	.	.	?
COc1ccccc1NC(=O)Cn1c(=O)n(CC(=O)NCc2ccccc2Cl)c(=O)c2sccc21	-5%	.	-11%	.	.
COC(=O)COc1cccc(NC(=O)c2ccc(Cl)cc2)c1	27µM*	-2%	0%	1%	-9%
Cc1ccc(C)c(CNC(=O)C2CCN(c3nc4ccccc4nc3C(F)(F)F)CC2)c1	3%	.	.	.	.
